# Laboratory results taken from PubChem BioAssay (NCATS).
# Experiment: qHTS profiling of the MIPE4 collection as inhibitors of Plasmodium falciparum (3D7) proliferation (AID 743344);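 also: scaled between DMSO vehicle wells and 0.29 µM artemisinin as full inhibition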
# Details: P. falciparum 3D7 in erythrocytes, SYBR Green DNA fluorescence, 72 h; at 9.64 µM (top of the series)
# Text: Plasmodium falciparum is a virulent malarial parasite that kills 1-2 million people worldwide each year. Transmitted by mosquitoes, the sporozoite form of the parasite enters the blood stream to infect hepatocytes, where they become merozoites that infect red blood cells (erythrocytes). Within erythrocytes, merozoites begin a […] cycle of growth and division, after which the parasite is released to infect new red blood cells. Gametocytes, which form within erythrocytes as well, circulate in the bloodstream and are ingested by the mosquito, thereby completing the life cycle. To profile malarial isolates for differential chemical responses and to identify inhibitors of malarial growth, an assay that measures P. falciparum growth and replication within erythrocytes was employed. This assay uses a DNA binding fluorescent dye (SYBR Green) to detect parasite DNA following cell lysis. Because mature erythrocytes lack DNA, only Plasmodium-derived DNA is detected.
# The SYBR Green viability assay was adapted from a method described previously (Plouffe et al., 2008). For screening 3 ul culture medium was dispensed into 1536 well black clear bottom plates (Aurora Biotechnologies) using a Multidrop Combi (Thermo Fisher Scientific Inc.), 23 nL compounds in DMSO were added by a pin tool (Kalypsys), and 5 ul of erythrocytes infected with P. falciparum (0.3% parasitemia, 2.5% hematocrit final concentration) were added. The plates were incubated at 37 C in a humidified incubator in 5% CO2 for 72 h, and 2 ul lysis buffer (20 mM Tris HCl, 10 mM EDTA, 0.16% saponin, 1.6% triton X, 10X SYBR Green I supplied as 10,000X […] by Invitrogen) was added to each well. The plates were mixed for 25 sec with gentle shaking and incubated overnight at room temperature in the dark. The following morning, fluorescence intensity at 485(14) nm excitation and 535(25) nm emission wavelengths was measured on an EnVision (Perkin Elmer) plate reader. Plate reads were normalized relative to the control inhibitor (0.29 uM artemisinin) and vehicle (DMSO) wells present on each plate and then corrected by an algorithm using vehicle-only control plates at the beginning and end of the compound plate stack.
row,Structure (SMILES),"parasite growth, % of DMSO control [%]"
1,C[C@H]1C[C@@H]2[C@@H]([C@@H](O)C[C@@]3(C)[C@H]2CC[C@]3(O)C(=O)CO)[C@@]2(C)C=CC(=O)C=C12,78.1

# Same assay, conditions: P. falciparum 3D7 in erythrocytes, SYBR Green DNA fluorescence, 72 h; at 28.5 µM
row,Structure (SMILES),"parasite growth, % of DMSO control [%]"
1,C[C@H]1C[C@@H]2[C@@H]([C@@H](O)C[C@@]3(C)[C@H]2CC[C@]3(O)C(=O)CO)[C@@]2(C)C=CC(=O)C=C12,59.3

# Same assay, conditions: P. falciparum 3D7 in erythrocytes, SYBR Green DNA fluorescence, 72 h; at 28.5 µM unless noted
row,Structure (SMILES),"parasite growth, % of DMSO control"
1,Cc1cc(Nc2cc(CN3CCOCC3)c3nc(C)c(Cc4ccc(Cl)cc4F)n3n2)n[nH]1,6.44%
2,COc1cc2nccc(Oc3ccc(NC(=O)C4(C(=O)Nc5ccc(F)cc5)CC4)cc3)c2cc1OC,3.93%
3,CC(C)(C)OC(=O)Nc1ccc(-c2cc(C(=O)NCCCCCCC(=O)NO)no2)cc1,4.81%
4,Cc1cc(C(=O)N2CCN(c3cccc(Cl)c3)CC2)n(-c2ccccc2)n1,97.2%
5,COc1cc(Nc2ncc(F)c(Nc3ccc4c(n3)N(COP(=O)(O)O)C(=O)C(C)(C)O4)n2)cc(OC)c1OC,19.5%
6,OCc1ccc(-c2ccc(-c3ccc(CO)s3)o2)s1,78.4%
7,CC[C@H](CO)Nc1nc(NCc2ccccc2)c2ncn(C(C)C)c2n1,20%
8,NC1(Cc2ccc(Cl)cc2)CCN(c2ncnc3[nH]ccc23)CC1,19.2%
9,C=CC(=O)Nc1cccc(Oc2nc(Nc3ccc(N4CCN(C)CC4)cc3OC)ncc2Cl)c1,10.5%
10,Cc1c(C)n(Cc2ccc(-c3ccccc3C(=O)O)cc2)c2ccc(C(=O)N[C@@H](C)c3ccc([N+](=O)[O-])cc3)cc12,25.4%
11,Cc1nc2ccc(CN(C)c3ccc(C(=O)N[C@@H](CCC(=O)O)C(=O)O)s3)cc2c(=O)[nH]1,211%
12,CC(C)c1ccccc1Cc1cc(C(=O)Nc2ccc(S(=O)(=O)c3ccccc3C(C)(C)C)cc2)c(O)c(O)c1O,5.18%
13,O=C(NCCS(=O)(=O)c1ccc(C(F)(F)F)cn1)c1ccc(Cl)cc1,127%
14,CCN1CCN(Cc2ccc(-c3cc4c(N[C@H](C)c5ccccc5)ncnc4[nH]3)cc2)CC1,5.16%
15,C=C1C(=CC=C2CCCC3(C)[C@@H]([C@H](C)C=CC=CC(O)(CC)CC)CC[C@@H]23)C[C@@H](O)C[C@@H]1O (stereo not given in full),17.5%
16,COC(=O)Nc1nc2ccc(C(=O)c3ccc(F)cc3)cc2[nH]1,66.2%
17,Nc1nc(NCCNc2ncc(-n3ccnc3)c(-c3ccc(Cl)cc3Cl)n2)ccc1[N+](=O)[O-],16.9%
18,Cc1ccc2nc(NC(=O)CSc3nc4c(c(=O)n3-c3ccccc3)SCC4)sc2c1,29.9%
19,Cn1c2ccccc2c2c3c(c4c5ccccc5n(CCC#N)c4c21)CNC3=O,16%

row,Structure (SMILES),"parasite growth, % of DMSO control"
1,Nc1ccccc1NC(=O)c1ccc(CNc2nccc(-c3cccnc3)n2)cc1,5.35%
2,CNC(=O)c1ccccc1Nc1nc(Nc2ccc(N3CCOCC3)cc2OC)ncc1Cl,10.8%
3,Cc1cnc(-c2cnc(NCCNc3ccc(C#N)cn3)nc2-c2ccc(Cl)cc2Cl)[nH]1,34.7%
4,CC(=O)Nc1nc(C)c(-c2ccc(Cl)c(S(=O)(=O)NCCO)c2)s1,4.79%
5,Cc1cc(N2CCOCC2)cc2[nH]c(-c3c(NC[C@@H](O)c4cccc(Cl)c4)cc[nH]c3=O)nc12,5.92%
6,CC(C)C[C@H](NC(=O)CNC(=O)c1cc(Cl)ccc1Cl)B(O)O,5.16%
7,Cc1c(NC(=O)OC[C@@H]2COCCN2)cn2ncnc(Nc3ccc4c(cnn4Cc4cccc(F)c4)c3)c12,5.88%
8,CCN1CCN(CC(=O)Nc2ccc(-c3cccc4c(=O)cc(N5CCOCC5)oc34)c3sc4ccccc4c23)CC1,5.76%
9,COc1cc(=C2C=c3ccccc3=N2)[nH]c1=Cc1[nH]c(C)cc1C,4.63%
10,CCc1cc2c(cc1N1CCC(N3CCOCC3)CC1)C(C)(C)c1[nH]c3cc(C#N)ccc3c1C2=O,12.5%
11,CC(C)(C)c1cnc(CSc2cnc(NC(=O)C3CCNCC3)s2)o1,11.9%
12,CN(c1ncccc1CNc1nc(Nc2ccc3c(c2)CC(=O)N3)ncc1C(F)(F)F)S(C)(=O)=O,12.5%
13,CC(C)c1cc(C(=O)N2Cc3ccc(CN4CCN(C)CC4)cc3C2)c(O)cc1O,5.55%
14,COc1c(OCCCN2CCOCC2)ccc2c3n(c(=NC(=O)c4cnc(N)nc4)nc12)CCN3,7.6% [at 9.64 µM]
15,CCn1nnc2c(N3CCOCC3)nc(-c3ccc(NC(=O)Nc4ccc(C(=O)N5CCN(C)CC5)cc4)cc3)nc21,6.79%
16,CN(C)c1nc(Cc2ccc(NC(=O)c3ccc4ccccc4c3)cc2)nc(Cl)c1CC(=O)O,59.8%
17,CC1(C)OC2=C(C(=O)c3ccccc3C2=O)[C@H](NCc2ccccc2)[C@H]1O,6.23%
18,CC(NCc1ccc2c(c1)nc(NC(=O)c1ccc(-c3cn[nH]c3)s1)n2CC(C)(C)O)C(C)(C)C (stereo not given),5.17%
19,O=C(O)C1(Cc2cccc(Nc3nccs3)n2)CCC(Oc2cccc(Cl)c2F)CC1 (stereo not given),63.9%
